Experimental data as given in PubChem BioAssay (NCATS).
Results filed as inconclusive are left out. Unmarked numbers belong to inactive results. The call rests on the fitted dose curve; in most records, active means well fitted curve in the direction sought with a large enough effect; inconclusive means small, poorly fitted or top-dose-only effect, or another doubt; inactive means no such curve, though single readings can be large; an effect the other way counts as inactive or inconclusive.

test system: not listed separately; assay: qHTS of Trypanosoma Brucei Inhibitors: LOPAC Validation (AID 624147); details: purified enzyme assay, luminescence, 45 min; series mostly up to 57.5 µM; activity change, negative = inhibition: at the top concentration
Summary of the method: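 Quantitative HTS: titrated library compounds versus trypanosomal pyruvate kinase in TEA buffer (pH 7.2) containing KCl, MgCl2, BSA and Tween-20. Reactions were initiated with ADP, 130 uM final. Kinase-Glo Plus luminescence was read after 45 min at RT.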
Further: 0% is about no effect.

| Structure (SMILES) | activity change, negative = inhibition |
| --- | --- |
| OCc1ccc(-c2nn(Cc3ccccc3)c3ccccc23)o1 | -4.48% |
| CC1=C(C(=O)O)N2C(=O)[C@@H](NC(=O)C(N)c3ccccc3)[C@H]2SC1 (some centres undefined) | -4.71% |
| CC(=O)[C@H]1CC[C@H]2[C@@H]3CCC4=CC(=O)CC[C@]4(C)[C@H]3CC[C@]12C | -9.03% |
| COc1cc2ncnc(Nc3cccc(Cl)c3)c2cc1OC | -6.6% |
| NC(=O)c1cccc(N)c1 | -5.93% |
| COc1cc2nc(N3CCCN(C)CC3)nc(NC3CCN(Cc4ccccc4)CC3)c2cc1OC | -10.8% |
| CCN(CC)CCn1c(=O)c(Cc2ccc(OC)cc2)nc2ccccc21 | -12% |
| CCCCS(=N)(=O)CCC(N)C(=O)O (centres undefined) | 10.6% |
| N[C@@H](Cc1ccc(O)c(O)c1)C(=O)O | -18.6% |
| Nc1nc(N)c2nc(CNc3ccc(C(=O)NC(CCC(=O)O)C(=O)O)cc3)cnc2n1 (centres undefined) | 2.66% |
| NC(=O)c1ccc2[nH]ccc2c1 | -9.19% |
| CC(C)NCC(O)c1ccc(NS(C)(=O)=O)cc1 (centres undefined) | -14.6% |
| CC1CC2C3CCC4=CC(=O)C=C[C@]4(C)[C@@]3(F)[C@@H](O)C[C@]2(C)[C@@]1(O)C(=O)CO (some centres undefined) | -5.77% |
| Cc1ccc(S(=O)(=O)N[C@@H](Cc2ccccc2)C(=O)CCl)cc1 | -14.2% |
| CCN(CC)CC#CCOC(=O)C(O)(c1ccccc1)C1CCCCC1 (centres undefined) | -11.3% |
| O=C(O)C1CCCN(CCC=C(c2ccccc2)c2ccccc2)C1 (centres undefined) | 8.21% |
| CCN1CCCC1CNC(=O)c1cc(S(N)(=O)=O)ccc1OC (centres undefined) | -5.51% |

molecular target: Glucagon-like peptide 1 receptor (Homo sapiens) (UniProt P43220); assay: qHTS of GLP-1 Receptor Agonists: LOPAC Validation (AID 624148); details: GLP-1R agonist cell assay; series mostly up to 46.1 µM; activation: at the top concentration;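 further: higher luminescence signal means agonism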
Sequence (P43220 whole entry, looked up): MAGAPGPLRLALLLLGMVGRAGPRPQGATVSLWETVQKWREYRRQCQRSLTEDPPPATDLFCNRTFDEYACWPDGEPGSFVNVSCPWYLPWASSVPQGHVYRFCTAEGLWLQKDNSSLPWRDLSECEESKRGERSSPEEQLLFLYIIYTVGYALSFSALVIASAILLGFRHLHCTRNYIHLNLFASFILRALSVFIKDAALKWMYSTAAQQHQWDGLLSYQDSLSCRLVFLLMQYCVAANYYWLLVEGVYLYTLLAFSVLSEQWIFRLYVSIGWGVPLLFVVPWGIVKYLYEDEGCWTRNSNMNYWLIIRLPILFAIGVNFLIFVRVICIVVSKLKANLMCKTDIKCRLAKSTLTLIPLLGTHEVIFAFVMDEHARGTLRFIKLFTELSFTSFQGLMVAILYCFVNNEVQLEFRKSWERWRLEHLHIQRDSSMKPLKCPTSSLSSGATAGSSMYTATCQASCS
Summary of the method: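 HEK293 cells stably co-expressing GLP-1R and a cAMP-responsive luciferase reporter, plated 12 hours before compound, then incubated 4-6 hr at 37 deg C. Luminescence read 12 min after detection reagent.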

| Structure (SMILES) | activation |
| --- | --- |
| OCc1ccc(-c2nn(Cc3ccccc3)c3ccccc23)o1 | -1.37% |
| CC1=C(C(=O)O)N2C(=O)[C@@H](NC(=O)C(N)c3ccccc3)[C@H]2SC1 (some centres undefined) | -1.13% |
| CC(=O)[C@H]1CC[C@H]2[C@@H]3CCC4=CC(=O)CC[C@]4(C)[C@H]3CC[C@]12C | 6.04% |
| COc1cc2ncnc(Nc3cccc(Cl)c3)c2cc1OC | 9.81% |
| NC(=O)c1cccc(N)c1 | -0.761% |
| COc1cc2nc(N3CCCN(C)CC3)nc(NC3CCN(Cc4ccccc4)CC3)c2cc1OC | -0.508% |
| CCN(CC)CCn1c(=O)c(Cc2ccc(OC)cc2)nc2ccccc21 | 10.7% |
| CCCCS(=N)(=O)CCC(N)C(=O)O (centres undefined) | 0.994% |
| N[C@@H](Cc1ccc(O)c(O)c1)C(=O)O | -1.48% |
| Nc1nc(N)c2nc(CNc3ccc(C(=O)NC(CCC(=O)O)C(=O)O)cc3)cnc2n1 (centres undefined) | 0.922% |
| NC(=O)c1ccc2[nH]ccc2c1 | -1.45% |
| CC(C)NCC(O)c1ccc(NS(C)(=O)=O)cc1 (centres undefined) | 0.702% |
| CC1CC2C3CCC4=CC(=O)C=C[C@]4(C)[C@@]3(F)[C@@H](O)C[C@]2(C)[C@@]1(O)C(=O)CO (some centres undefined) | -1.98% |
| Cc1ccc(S(=O)(=O)N[C@@H](Cc2ccccc2)C(=O)CCl)cc1 | -0.115% |
| CCN(CC)CC#CCOC(=O)C(O)(c1ccccc1)C1CCCCC1 (centres undefined) | -1.32% |
| O=C(O)C1CCCN(CCC=C(c2ccccc2)c2ccccc2)C1 (centres undefined) | -0.912% |
| CCN1CCCC1CNC(=O)c1cc(S(N)(=O)=O)ccc1OC (centres undefined) | -1.66% |
